# Screening data deposited in PubChem by National Center for Advancing Translational Sciences (NCATS).
# MCF10A rerep: DNA re-replication induction in MCF 10a cells | MCF 10A DNA re-replication, Hoechst nuclear intensity, 48 h | Potency, µM (top dose mostly 46.1 µM), without a hit: top-dose activity, positive = re-replication, actives largely listed as activators | actives 2.9% (n = 350,000) | AID 624296; also: potency is read from the fitted curve at half-maximal effect; % of control where 0% means no effect; nearly all actives have a fitted effect of over 50% in size
# SW480 rerep: inducers of DNA re-replication in SW480 colon cancer cells; SW480 DNA re-replication, Hoechst DNA content imaging, 48 h; Potency, µM (series often up to 46.1 µM), for the others: at the top dose re-replication activation, actives largely listed as activators; actives 1.8% (n = 340,000); also: potency is read from the fitted curve at half-maximal effect; % of control where 0% means no effect; nearly all actives have a fitted effect of over 55% in size
#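 First, 250 cells per well were seeded. Next, compound or vehicle (23 nL) was pinned in, plates sat 48 hr at 37 C. Finally Hoechst was added for 40 min before fluorescence scanning.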
# IL-1B inflam inh: inflammasome signaling inhibition, IL-1 beta readout; THP-1 LPS/ATP IL-1B secretion, AlphaLISA, 16 h; stronger effect = lower value; actives 4.7% (n = 360,000); AID 743279; activity change, % at 57.5 µM; in the data active = activity change below about -50%; inconclusive = mostly about -30% to -49%; also: % is scaled to controls: 0 for no effect and ±100 for the full control effect
#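 THP-1 cells pretreated 1 hr with compounds (up to 57.5 uM final), then stimulated with LPS (250 ng/mL final) plus ATP (1.25 mM final); secreted IL-1B measured by AlphaLISA after 16 hr, decreased signal indicating inhibition.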
# KB-3-1 cytotox: KB-3-1 parental cell cytotoxicity; Potency, µM (series often up to 46.1 µM), actives largely listed as cytotoxic; actives 1.4% (n = 400,000); KB-3-1 viability, CellTiter-Glo ATP luminescence, 72 h; also: potency is read from the fitted curve at half-maximal effect; % is scaled to controls: 0 for no effect and ±100 for the full control effect; nearly all actives have a fitted effect of over 60% in size
#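 Here the drug-naive KB-3-1 line serves as comparator for MDR sub-line selectivity; cells received compound titrations, 72 h at 37 °C, then CellTiter-Glo readout.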
# KB-V1 cytotox: kills drug-selected multidrug resistant KB-V1 cells | KB-V1 MDR cells viability, CellTiter-Glo, 72 h | Potency, µM (titrated, usually from 46.1 µM), most hits filed as cytotoxic | actives 3.4% (n = 400,000); also: potency is read from the fitted curve at half-maximal effect; % is scaled to controls: 0 for no effect and ±100 for the full control effect; nearly all actives have a fitted effect of over 60% in size
#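 Readout: CellTiter-Glo luminescence, 10 min after addition. Cells: KB-V1 MDR subline, 72 h at 37 degrees C with compound. Analysis: corrected, normalized data fitted to concentration-effect curves.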
# Active calls of the source: *; i = inactive; u = inconclusive; x = no result shown; ! = repeats disagree; [ ] = remark or other dose. Sampled rows, rich in hits. Any-hit rate of the full collection: about 9.9%. Unless noted, calls follow the shape of the dose curve; as a rule, active = well fitted curve in the direction sought with a large enough effect; inconclusive = small, poorly fitted or top-dose-only effect, or another doubt; inactive = no such curve, though single readings can be large; an effect the other way counts as inactive or inconclusive.
SMILES,MCF10A rerep,SW480 rerep,IL-1B inflam inh,KB-3-1 cytotox,KB-V1 cytotox
Cc1nc(CSc2ccc(Cl)cc2)cc(NCc2ccccc2)n1,8.1%,0.6%,20.1,i,u
O=C(COC(=O)c1ccc([N+](=O)[O-])cc1)Nc1ccccc1C(=O)NC1CC1,-25.0%,-27.0%,15.2,i,u
COc1cc(C(=O)O[C@H]2C/C(C)=C/CC[C@@]3(C)O[C@@H]3[C@H](O)[C@@H]2C(C)C)cc(OC)c1OC,28.0%,1.5%,0.0,i,i
CCCN1CCC(=NNc2ccc(S(=O)(=O)N(CC)CC)cc2[N+](=O)[O-])CC1,5.7%,u,-0.8,u,11.6µM*
CN1CCN(C(=O)CSc2nc(-c3ccncc3)ccc2C#N)CC1,-2.5%,-5.2%,-60.6*,i,i
NC(=NCCc1ccc(Cl)cc1)NS(=O)(=O)c1ccc(F)cc1,-11.0%,-15.7%,8.0,u,14.6µM*
Cc1cccc(N=C2NC(=O)/C(=C/c3cccn3C)S2)c1C,u,-58.2%,-2.7,i,u
C/C(N)=C(/C#N)C(=O)CSc1nc2ccccc2c(=O)n1-c1ccc(C)c(Cl)c1,23.5%,12.1%,27.8,i,u
Cc1cc(C)nc(N/N=C/c2cccc(Cl)c2)n1,-6.2%,-38.1%,24.0,i,i
CCOc1ccc2nc(NC(=O)c3ccccn3)sc2c1,u,u,-97.9*,u,u
C=Cc1ccc(Cn2c(C)c(C(=O)NCc3ccc4c(c3)OCCO4)sc2=O)cc1,x,x,-4.7,u,9.2µM*
Nc1cc(=O)[nH]c(SCCOc2ccccc2)n1,3.1%,-0.4%,5.7,u,5.17µM*
CCCCCCCCC(c1nc2ccccc2[nH]1)N1CCN=C1c1cc2ccccc2[nH]1 (stereo not drawn),x,x,-66.3*,u,u
CCCC(=O)Nc1ccc(-c2csc(-c3cccnc3)n2)cc1,5.8%,14.4%,-29.8,i,u
COc1ccc(OC)c(NC(=O)CSc2nccn2-c2cc(C)cc(C)c2)c1,x,x,x,i,u
COc1ccc(C(C)=O)cc1CSc1ccc2c(c1)OCCO2,-0.3%,6.1%,-3.1,i,i
CC(C)CC1NC(=S)N(Cc2ccccc2)C1=O (stereo not drawn),u,u,39.5,u,20.6µM*
Cc1cccc(NC(=O)CSc2nc3ccccc3nc2N2CCOCC2)c1C,x,x,x,i,i
COc1ccc(-c2cnc3c(NC=O)cc(-c4ccccc4)cn23)cc1OC,x,x,-13.5,1.16µM*,1.64µM*
CN(Cc1ccccc1)C(=O)COC(=O)CCNC(=O)c1ccccc1Cl,2.4%,0.3%,-5.9,i,i
CCC1=[N+](CC(=O)c2ccc(C)cc2)CCn2c(C)ccc21,u,19.2%,-4.9,18.4µM*,i
COc1ccc(/C(C)=N/NC(=O)CNC(=O)c2cccnc2)cc1OC,0.6%,2.3%,-4.4,i,i
CC(=O)NC(c1ccccc1)c1nc(-c2cccs2)cs1 (stereo not drawn),x,x,-16.7,i,u
O=C(C1CC(c2ccc(F)cc2)=NO1)N1CCCCC1 (stereo not drawn),5.2%,-24.8%,0.0,i,i
CCCCNCCOc1ccccc1-c1ccccc1,u,24.2%,-60.3*,i,i
SMILES,MCF10A rerep,SW480 rerep,IL-1B inflam inh,KB-3-1 cytotox,KB-V1 cytotox
Cc1ccccc1S(=O)(=O)Oc1cccc2c(O)cccc12,u,-18.4%,15.9,i,i
Cc1ccsc1/C=C(\CC(=O)O)c1nc2ccccc2o1,6.7%,-3.6%,23.8,i,i
CN1C(=O)C(O)(CC(=O)/C=C\c2ccc3c(c2)OCO3)c2ccccc21 (stereo not drawn),u,u,-101.0*,u,i
Cc1ccc(-n2cccn2)c(CN2CCCC(C(=O)c3ccc4c(c3)OCO4)C2)c1 (stereo not drawn),19.4%,17.8%,-59.6*,u,i
O=C(CSc1nnc(-c2cccnc2)n1Cc1ccco1)N1c2ccccc2Sc2ccccc21,8.9%,-6.8%,-26.9,i,6.51µM*
CCn1c(=N)n(CC(=O)c2ccc(OC)c(OC)c2)c2ccccc21,-7.1%,-5.2%,1.9,i,13µM*
Cc1c(Cl)c(=O)n2c(=O)c(Cl)c(C)n12,-4.5%,-10.5%,13.4,i,i
Brc1ccc2c(c1)OCCOCCOCCOCCOCCOCCO2,0.5%,7.3%,-27.5,i,6.51µM*
CC1=C(C(=O)Nc2ccc(C)cn2)C(c2cnn(C)c2)C2=C(CCCC2=O)N1 (stereo not drawn),-0.4%,0.517µM*,3.9,i,u
CCN(CC)c1nc(OCCNC(=O)Nc2ccccc2)nc(N(CC)CC)n1,u,18.9%,-63.4*,u,u
CC(C)OC(=O)CC(=O)CSc1nc(-c2ccc(F)cc2)cc(-c2ccccc2)c1C#N,u,u,28.2,i,i
CCOC(=O)/C=C/C(=O)Nc1ccc(S(=O)(=O)N2CCc3ccccc32)cc1,u,16.6%,u,i,u
CCOc1ccccc1NC(=O)Cn1c(=O)ccc2cc(S(=O)(=O)N3CCC(C)CC3)ccc21,x,x,x,i,i
COC(=O)c1ccc(Oc2cc(C)nc(SC)n2)cc1,3.66µM*,19.0%,0.0,5.8µM*,4.61µM*
Cc1ccc(NC(=S)NC(=O)c2ccc(F)cc2)cc1S(=O)(=O)Nc1ccccc1Cl,u,-1.9%,-12.3,23.1µM*,u
O=C(/C=C/c1cccs1)Nc1ccc(Br)cn1,u,u,77.9,1.3µM*,0.366µM*
CC1CN(CCOc2ccccc2-c2ccccc2)CC(C)O1 (stereo not drawn),21.2%,-2.6%,0.0,u,20.6µM*
CCOC(=O)N1CCN(S(=O)(=O)c2c(C(=O)N3CCCCC3)c(C)n(C)c2C)CC1,0.0%,-5.9%,-18.3,i,i
CNC1=C(N(C(C)=O)c2ccc(Br)cc2)C(=O)c2ccccc2C1=O,0.581µM*,8.2µM*,-78.5*,u,u
O=C(Nc1nnc(-c2ccccc2SCc2ccccc2)s1)Nc1ccccc1F,1.9%,3.66µM*,59.6,i,i
CCN(CC)C(=O)CSc1nc(-c2ccccc2)ccc1C#N,9.0%,-33.1%,6.3,i,i
